Our source for the growth values is PubChem BioAssay (NCI).

The structures appear in SMILES notation. Compounds without any hit were thinned out: in the full panel of roughly 83,000, 20% have a hit.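 Method: cells in 96-well plates; compound added at one concentration; 48 h incubation; percent growth measured; values under 10 scored active.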 Values without a mark were called inactive. Activity calls are given as the source filed them.

Some test systems named below: SK-MEL-2 melanoma; EKVX NSCLC; SN12C renal; UO-31 renal; TK-10 renal; ACHN renal; CAKI-1 renal; A498 renal; CCRF-CEM leukemia; MOLT-4 leukemia; RPMI-8226 leukemia; OVCAR-8 ovarian; OVCAR-5 ovarian; OVCAR-4 ovarian; SK-OV-3 ovarian; IGROV1 ovarian; OVCAR-3 ovarian; NCI/ADR-RES ovarian; HS 578T breast.
Common to all, as to assay: NCI-60 one-dose screen, 48 h (100 = growth as untreated, 0 = no growth, -100 = all killed)
Conditions in all cases: 10 µM unless noted

Take `CCCCCCCCCCCC(c1ccccc1)[N+](C)(C)C` (stereo unspecified): the growth with SK-MEL-2 melanoma was -19.8% (active); with EKVX NSCLC, 42.7%; in the assay with SN12C renal it was 9.01% (active); in the assay on UO-31 renal it was 80.8%; in the assay with TK-10 renal, 1.24% (active); with ACHN renal, 81.9%. In addition, the growth in the assay on CAKI-1 renal is 102%; with A498 renal, 55.4%; in the assay on CCRF-CEM leukemia it was 16.1%; with MOLT-4 leukemia, 5.29% (active); with RPMI-8226 leukemia it was -16.1% (active); with OVCAR-8 ovarian it was 19.3%. For the same molecule, the growth in the assay on OVCAR-5 ovarian was 17.3%; in the assay on OVCAR-4 ovarian, 9.74% (active); with SK-OV-3 ovarian, 10.3%; in the assay on IGROV1 ovarian it was -60.8% (active); in the assay on OVCAR-3 ovarian it was 18.6%; in the assay on NCI/ADR-RES ovarian it was 91.7%.

For the molecule `N#Cc1c(N)nc2c(C#N)c(NC(=O)c3ccccc3)nn2c1-c1ccccc1`, the growth in the assay with SK-MEL-2 melanoma is 101%; with EKVX NSCLC it was 71.9%; in the assay on SN12C renal, 91.7%; with UO-31 renal, 61.3%; in the assay with TK-10 renal it was 135%; with ACHN renal, 89.6%. In addition, the growth is 91% with CAKI-1 renal; 59.1% in the assay with A498 renal; 57.2% in the assay with CCRF-CEM leukemia; 74.9% in the assay on MOLT-4 leukemia; 44.1% with RPMI-8226 leukemia; 77% in the assay on OVCAR-8 ovarian. The growth is 105% in the assay with OVCAR-5 ovarian; 88.8% in the assay with OVCAR-4 ovarian; 96.8% in the assay with SK-OV-3 ovarian; 59.1% with IGROV1 ovarian; 89.5% with OVCAR-3 ovarian; 94.7% in the assay with HS 578T breast. Moreover, in the assay with NCI/ADR-RES ovarian, the growth was 85.5%.

As for `NC(=O)c1ccc[n+]([C@@H]2O[C@H](COP(=O)([O-])OP(=O)(O)OC[C@H]3O[C@@H](n4cnc5c(N)ncnc54)[C@H](O)[C@@H]3O)[C@@H](O)[C@H]2O)c1`, the growth with SK-MEL-2 melanoma was 137%; with EKVX NSCLC, 106%; in the assay with SN12C renal, 107%; in the assay with UO-31 renal, 105%; in the assay on TK-10 renal, 120%; with ACHN renal, 106%. The growth in the assay with CAKI-1 renal is 98.3%; in the assay on A498 renal, 97.2%; in the assay with CCRF-CEM leukemia it was 95.4%; in the assay with MOLT-4 leukemia it was 108%; with RPMI-8226 leukemia it was 97.6%; with OVCAR-8 ovarian, 96.8%. The growth in the assay with OVCAR-5 ovarian was 107%; in the assay with OVCAR-4 ovarian, 106%; in the assay on SK-OV-3 ovarian it was 113%; in the assay on IGROV1 ovarian it was 109%; in the assay with OVCAR-3 ovarian, 107%; in the assay on HS 578T breast, 107%. The growth with NCI/ADR-RES ovarian was 99.2%.

For the molecule `Cc1c(Cl)cc(-n2c(=O)c3ccccc3c3ccccc3c2=O)cc1Cl`, the growth is 98.3% in the assay with SK-MEL-2 melanoma; 97% in the assay on EKVX NSCLC; 85.2% with SN12C renal; 65.3% in the assay on UO-31 renal; 111% in the assay on TK-10 renal; 101% in the assay with ACHN renal. In addition, the growth with CAKI-1 renal was 80.9%; in the assay on A498 renal, 141%; in the assay with CCRF-CEM leukemia it was 97.9%; with MOLT-4 leukemia it was 95.5%; with RPMI-8226 leukemia, 91.8%; in the assay on OVCAR-8 ovarian it was 105%. In addition, the growth was 101% in the assay with OVCAR-5 ovarian; 104% in the assay with OVCAR-4 ovarian; 98.4% in the assay with SK-OV-3 ovarian; 86.7% with IGROV1 ovarian; 127% in the assay with OVCAR-3 ovarian; 99.3% in the assay with HS 578T breast. Further, the growth with NCI/ADR-RES ovarian was 102%.

Take `CCc1ccccc1-n1c(-c2ccc(Cl)cc2)cc(-c2ccc(Cl)cc2)c(C#N)c1=O`: the growth with SK-MEL-2 melanoma was 103%; in the assay on EKVX NSCLC, 87.5%; in the assay on SN12C renal, 92.3%; with UO-31 renal, 75.3%; with TK-10 renal, 94.5%; with ACHN renal, 98.8%. Further, the growth was 90.2% in the assay on CAKI-1 renal; 94.9% with A498 renal; 34.4% in the assay with CCRF-CEM leukemia; 31.8% in the assay with MOLT-4 leukemia; 49.3% in the assay on RPMI-8226 leukemia; 88.9% with OVCAR-8 ovarian. Moreover, the growth in the assay on OVCAR-5 ovarian is 92.2%; in the assay with OVCAR-4 ovarian it was 85.9%; in the assay on SK-OV-3 ovarian it was 96.5%; in the assay on IGROV1 ovarian, 96.1%; with OVCAR-3 ovarian, 87.7%; in the assay with HS 578T breast it was 88.4%. Further, in the assay on NCI/ADR-RES ovarian, the growth was 81.7%.

As to `Nc1ccc2c(c1)c(N)nn2C(=O)Nc1ccc(Cc2ccccc2)cc1`, the growth was 73.7% in the assay with SK-MEL-2 melanoma; 82.3% with EKVX NSCLC; 61.1% with SN12C renal; 39.3% in the assay on UO-31 renal; 88.3% in the assay with TK-10 renal; 48.9% with ACHN renal. For the same molecule, the growth was 38.9% in the assay with CAKI-1 renal; 103% with A498 renal; 55.5% in the assay with CCRF-CEM leukemia; 27.8% in the assay with MOLT-4 leukemia; 28.2% in the assay on RPMI-8226 leukemia; 83.5% with OVCAR-8 ovarian. For the same molecule, the growth was 67.2% with OVCAR-5 ovarian; 56.2% in the assay with OVCAR-4 ovarian; 107% in the assay with SK-OV-3 ovarian; 83.4% in the assay with IGROV1 ovarian; 70.1% in the assay with OVCAR-3 ovarian; 101% in the assay with HS 578T breast. Moreover, in the assay on NCI/ADR-RES ovarian, the growth is 78%.

In the case of `CC1(C)CC(=O)CC2(C1)N=C(N)Nc1nc3ccccc3n12` (stereo unspecified), the growth is 100% with SK-MEL-2 melanoma; 102% in the assay on EKVX NSCLC; 100% in the assay with SN12C renal; 96.6% in the assay with UO-31 renal; 105% in the assay on TK-10 renal; 91.9% in the assay with ACHN renal. Moreover, the growth in the assay on CAKI-1 renal is 105%; in the assay on A498 renal it was 99.7%; in the assay on CCRF-CEM leukemia, 93%; in the assay with MOLT-4 leukemia, 82.3%; with RPMI-8226 leukemia it was 94.4%; in the assay on OVCAR-8 ovarian it was 104%. Further, the growth with OVCAR-5 ovarian is 98.7%; in the assay on OVCAR-4 ovarian, 91.7%; in the assay with SK-OV-3 ovarian, 101%; in the assay with IGROV1 ovarian, 90.5%; with OVCAR-3 ovarian, 111%; with HS 578T breast, 137%. Further, the growth in the assay with NCI/ADR-RES ovarian is 106%.

On to `Cc1c(C(=O)NC(Cc2ccccc2)C(O)C(=O)NCc2ccc(F)cc2)[nH]c2ccccc2c1=O` (stereo unspecified), for which the growth is 108% in the assay on SK-MEL-2 melanoma; 104% with EKVX NSCLC; 107% with SN12C renal; 94% in the assay with UO-31 renal; 102% in the assay on TK-10 renal; 107% with ACHN renal. In addition, the growth is 102% in the assay on CAKI-1 renal; 107% with A498 renal; 109% with CCRF-CEM leukemia; 93.6% in the assay on MOLT-4 leukemia; 105% in the assay on RPMI-8226 leukemia; 103% in the assay with OVCAR-8 ovarian. Also, the growth is 91% with OVCAR-5 ovarian; 107% in the assay on OVCAR-4 ovarian; 104% in the assay on SK-OV-3 ovarian; 103% with IGROV1 ovarian; 114% in the assay with OVCAR-3 ovarian; 99% in the assay with HS 578T breast. Further, the growth in the assay with NCI/ADR-RES ovarian is 107%.
